High-throughput results from PubChem.
A selection: hits, their analogues and other compounds. The true share with any hit is near 3.5%.
Autofluor counter = counter-screen for toxin protease inhibitors: compound fluorescence | compound autofluorescence counterscreen, microsphere flow cytometry; stronger effect = higher value | fluorescence intensity (test concentration not listed) | hit rate 3.1% among 360,000; in the data active = fluorescence intensity above about 16000; inconclusive = no clear call, values can overlap the other calls
BoNT-A LC inh2 = BoNT A light chain protease inhibition; inhibition, % at 10 µM; multiplex microsphere protease substrate cleavage, flow cytometry; hit rate 0.17% among 360,000; also: plate controls were buffer without enzyme for full effect and enzyme alone for no effect
Anthrax LF inh2 = anthrax lethal factor protease inhibition; hit rate 0.12% among 360,000; multiplex microsphere protease cleavage assay, LF; AID 588501; inhibition, % at 10 µM; also: plate controls were buffer without enzyme for full effect and enzyme alone for no effect
BoNT F protease = blocks Botulinum neurotoxin F light chain protease. Multiplex microsphere protease cleavage assay, flow cytometry. inhibition, % at 10 µM. hit rate 0.22% among 360,000; in the data active = inhibition above about 35%, passing the limit was not always enough; inconclusive = no clear call, values can overlap the other calls; also: plate controls were buffer without enzyme for full effect and enzyme alone for no effect
An asterisk follows results filed as active; ? = inconclusive. Rule as the data show it, unless noted: active = inhibition above about 30%; inconclusive = no clear call, values can overlap the other calls; inactive = below that.

SMILES	Autofluor counter	BoNT-A LC inh2	Anthrax LF inh2	BoNT F protease
O=S(=O)(CCSc1ccccn1)c1nc2ccccc2s1	23137*	-1	3	-3
CCOC(=O)N1CCN(C(=O)c2ccc3c(=O)n(-c4ccc(OC)cc4)c(=S)[nH]c3c2)CC1	3148	-2	1	-38
COC(=O)CSc1nnc(-c2ccc(S(=O)(=O)NCc3cccs3)cc2)o1	21213*	2	0	4
COc1cccc(-n2c(CCn3nc(C)c([N+](=O)[O-])c3C)n[nH]c2=S)c1	2079	-1	-1	-8
O=C(NCc1ccco1)c1ccccc1Br	8753	0	5	-2
CCn1c(SCC(=O)OC)nnc1-c1c[nH]c2ccccc12	5256	0	-2	-2
COc1ccc(C(=O)NCc2ccc3c(c2)OCO3)cc1S(=O)(=O)NCc1ccc(Cl)cc1	2024	-1	0	-9
CSCC[C@H](NC(=O)OCc1ccccc1)C(=O)O	22450*	1	-2	4
COc1cc(C(c2c(C)[nH][nH]c2=O)c2c(C)[nH][nH]c2=O)ccc1OS(=O)(=O)c1ccccc1	16308*	-1	-4	-5
O=C(COC(=O)c1cccnc1)c1ccc(Cl)cc1	19665*	0	0	0
O=C(Nc1nccs1)c1cc2sccc2n1Cc1ccc(F)cc1	16836*	?	1	-3
COc1ccc(C(=O)NC(CC(C)C)C(=O)O)cc1OC (stereo not drawn)	20991*	?	-3	-4
O=S(=O)(Cc1ccccc1)NCc1ccccn1	21025*	-1	3	1
CCC(CC)C(=O)Nc1cccc(C(=O)Nc2ccc(S(N)(=O)=O)cc2)c1	3823	-1	-6	-5
COc1ccc(C(CNC(=O)Nc2cccc(C)c2)N2CCN(C)CC2)cc1 (stereo not drawn)	5289	1	2	6
CCOc1ccc(CCNC(=O)CN(C)S(=O)(=O)c2ccc3c(c2)CCC(=O)N3)cc1OCC	23279*	-2	-2	-2
CC(=O)c1cnc(N2CCCCC2)nc1C	21581*	2	0	4
NC(=O)NC(=O)CN1C(=O)NC2(CCOc3ccccc32)C1=O (stereo not drawn)	5250	0	-2	1
CCCCn1c(SCC(=O)Nc2nnc(C)s2)nc2c1c(=O)n(C)c(=O)n2C	22970*	?	2	2
NC(=O)C1(N2CCCCC2)CCN(CC(=O)Nc2cc(Cl)ccc2Cl)CC1	24349*	-3	-4	-6
Cc1cccc(C(=O)O[C@@H]2[C@H](Cc3ccccc3)NS(=O)(=O)[C@H]3C[C@@H]4C=C[C@]23O4)c1	3887	0	4	0
Cc1ccc(C)c(N2CCN(C(=O)Cn3c(=O)[nH]c4ccsc4c3=O)CC2)c1	6264	0	-11	5
O=C(C1CCCCN1S(=O)(=O)c1ccccc1)N1CCN(C(c2ccccc2)c2ccccc2)CC1 (stereo not drawn)	20580*	-1	-4	-1
CCOC(=O)CNC(=O)Cn1cnc2c(nnn2-c2cccc(Cl)c2)c1=O	23372*	-2	2	-3
N[C@@H](Cc1c[nH]c2ccccc12)c1nnc(SCc2ccccc2)o1	4809	0	-3	-14
SMILES	Autofluor counter	BoNT-A LC inh2	Anthrax LF inh2	BoNT F protease
C=CCC(O)(CC=C)CNC(=O)C1CCC(=O)N(CCCc2ccccc2)C1 (stereo not drawn)	4081	-1	1	11
CN(C)CCCNCCCNC(=O)c1ccncc1	21704*	1	-8	0
O=C(O)c1ccc(S(=O)(=O)Nc2ccc3c(c2)OCCO3)cc1	3498	-4	31*	?
CCOC(=O)CC1C(=O)NCCN1C(=O)COc1ccc(C(C)(C)C)cc1 (stereo not drawn)	5445	-1	-2	-1
Nc1cc(=O)[nH]c(SCC(=O)Nc2ccc(F)c(Cl)c2)n1	21150*	-5	1	-6
Cc1cccc(-n2nnc3c(=O)n(Cc4ccccn4)cnc32)c1	3288	0	-2	-5
O=C(NCCN1CCOCC1)C1CC(=O)N(c2ccc(Cl)cc2)C1 (stereo not drawn)	3635	-2	7	-15
Cn1c(=O)c2c(nc(-n3ccnc3)n2Cc2ccccc2)n(C)c1=O	4140	-1	-1	-9
CCN(C(=O)CCNC(=O)Cn1cnc2ccccc2c1=O)c1ccccc1F	5374	2	2	8
Cc1c(NS(=O)(=O)N2CCCC2)c(=O)n(-c2ccccc2)n1C	22285*	1	-2	4
Cc1cccc(NC(=O)Nc2c(C)n(C)n(-c3ccccc3)c2=O)c1C	5366	-1	1	-4
CCOc1ccc(NC(=O)c2ccc(F)c(S(=O)(=O)N3CCCC3)c2)cc1	4527	-1	-11	-14
O=c1[nH]n(-c2ccc(Cl)cc2)c(=O)c(Cl)c1Cl	21602*	?	0	-3
COc1cccc(-c2cc(CNC(=O)[C@H]3O[C@@H](n4cnc5c(N)ncnc54)[C@H](O)[C@@H]3O)no2)c1	6288	-2	-1	-1
COc1ccc(OCC(=O)Nc2cccc(-c3nc4ccccc4[nH]3)c2)cc1	24148*	?	-3	-3
O=C(NC(Cc1ccccc1)C(=O)N1CCN(S(=O)(=O)c2ccccc2)CC1)c1ccccc1 (stereo not drawn)	4175	3	0	12
